According to PubChem BioAssay AID588689 (Southern Research Specialized Biocontainment Screening …, 2011):
Several values for one entry are separate records, joined by “and”; a condition that tells them apart may be missing. Equal entries are not always repeated. The whole screen tested about 340,000 compounds, of which about 1,000 (0.29%) were called active. Rule as the data show it: inconclusive = inhibition above about 29% without an active follow-up result; inactive = below that. The list is a sample of the results. Potency and affinity values are given separately.

Biological target: Genome polyprotein (Dengue virus type 2 (strain 16681-PDK53)) (UniProt P29991)
Test: flavivirus cap methylation enzyme inhibition – biochemical, confirmation dose response, primary screen (AID 588689)
Conditions: Dengue-2 NS5 methyltransferase capping enzyme assay, at 25 µM, stronger effect = higher value
[1] = measured here: pilot screen replicate inhibition

Chain of Genome polyprotein (Dengue virus type 2 (strain 16681-PDK53)) (P29991 whole entry, looked up): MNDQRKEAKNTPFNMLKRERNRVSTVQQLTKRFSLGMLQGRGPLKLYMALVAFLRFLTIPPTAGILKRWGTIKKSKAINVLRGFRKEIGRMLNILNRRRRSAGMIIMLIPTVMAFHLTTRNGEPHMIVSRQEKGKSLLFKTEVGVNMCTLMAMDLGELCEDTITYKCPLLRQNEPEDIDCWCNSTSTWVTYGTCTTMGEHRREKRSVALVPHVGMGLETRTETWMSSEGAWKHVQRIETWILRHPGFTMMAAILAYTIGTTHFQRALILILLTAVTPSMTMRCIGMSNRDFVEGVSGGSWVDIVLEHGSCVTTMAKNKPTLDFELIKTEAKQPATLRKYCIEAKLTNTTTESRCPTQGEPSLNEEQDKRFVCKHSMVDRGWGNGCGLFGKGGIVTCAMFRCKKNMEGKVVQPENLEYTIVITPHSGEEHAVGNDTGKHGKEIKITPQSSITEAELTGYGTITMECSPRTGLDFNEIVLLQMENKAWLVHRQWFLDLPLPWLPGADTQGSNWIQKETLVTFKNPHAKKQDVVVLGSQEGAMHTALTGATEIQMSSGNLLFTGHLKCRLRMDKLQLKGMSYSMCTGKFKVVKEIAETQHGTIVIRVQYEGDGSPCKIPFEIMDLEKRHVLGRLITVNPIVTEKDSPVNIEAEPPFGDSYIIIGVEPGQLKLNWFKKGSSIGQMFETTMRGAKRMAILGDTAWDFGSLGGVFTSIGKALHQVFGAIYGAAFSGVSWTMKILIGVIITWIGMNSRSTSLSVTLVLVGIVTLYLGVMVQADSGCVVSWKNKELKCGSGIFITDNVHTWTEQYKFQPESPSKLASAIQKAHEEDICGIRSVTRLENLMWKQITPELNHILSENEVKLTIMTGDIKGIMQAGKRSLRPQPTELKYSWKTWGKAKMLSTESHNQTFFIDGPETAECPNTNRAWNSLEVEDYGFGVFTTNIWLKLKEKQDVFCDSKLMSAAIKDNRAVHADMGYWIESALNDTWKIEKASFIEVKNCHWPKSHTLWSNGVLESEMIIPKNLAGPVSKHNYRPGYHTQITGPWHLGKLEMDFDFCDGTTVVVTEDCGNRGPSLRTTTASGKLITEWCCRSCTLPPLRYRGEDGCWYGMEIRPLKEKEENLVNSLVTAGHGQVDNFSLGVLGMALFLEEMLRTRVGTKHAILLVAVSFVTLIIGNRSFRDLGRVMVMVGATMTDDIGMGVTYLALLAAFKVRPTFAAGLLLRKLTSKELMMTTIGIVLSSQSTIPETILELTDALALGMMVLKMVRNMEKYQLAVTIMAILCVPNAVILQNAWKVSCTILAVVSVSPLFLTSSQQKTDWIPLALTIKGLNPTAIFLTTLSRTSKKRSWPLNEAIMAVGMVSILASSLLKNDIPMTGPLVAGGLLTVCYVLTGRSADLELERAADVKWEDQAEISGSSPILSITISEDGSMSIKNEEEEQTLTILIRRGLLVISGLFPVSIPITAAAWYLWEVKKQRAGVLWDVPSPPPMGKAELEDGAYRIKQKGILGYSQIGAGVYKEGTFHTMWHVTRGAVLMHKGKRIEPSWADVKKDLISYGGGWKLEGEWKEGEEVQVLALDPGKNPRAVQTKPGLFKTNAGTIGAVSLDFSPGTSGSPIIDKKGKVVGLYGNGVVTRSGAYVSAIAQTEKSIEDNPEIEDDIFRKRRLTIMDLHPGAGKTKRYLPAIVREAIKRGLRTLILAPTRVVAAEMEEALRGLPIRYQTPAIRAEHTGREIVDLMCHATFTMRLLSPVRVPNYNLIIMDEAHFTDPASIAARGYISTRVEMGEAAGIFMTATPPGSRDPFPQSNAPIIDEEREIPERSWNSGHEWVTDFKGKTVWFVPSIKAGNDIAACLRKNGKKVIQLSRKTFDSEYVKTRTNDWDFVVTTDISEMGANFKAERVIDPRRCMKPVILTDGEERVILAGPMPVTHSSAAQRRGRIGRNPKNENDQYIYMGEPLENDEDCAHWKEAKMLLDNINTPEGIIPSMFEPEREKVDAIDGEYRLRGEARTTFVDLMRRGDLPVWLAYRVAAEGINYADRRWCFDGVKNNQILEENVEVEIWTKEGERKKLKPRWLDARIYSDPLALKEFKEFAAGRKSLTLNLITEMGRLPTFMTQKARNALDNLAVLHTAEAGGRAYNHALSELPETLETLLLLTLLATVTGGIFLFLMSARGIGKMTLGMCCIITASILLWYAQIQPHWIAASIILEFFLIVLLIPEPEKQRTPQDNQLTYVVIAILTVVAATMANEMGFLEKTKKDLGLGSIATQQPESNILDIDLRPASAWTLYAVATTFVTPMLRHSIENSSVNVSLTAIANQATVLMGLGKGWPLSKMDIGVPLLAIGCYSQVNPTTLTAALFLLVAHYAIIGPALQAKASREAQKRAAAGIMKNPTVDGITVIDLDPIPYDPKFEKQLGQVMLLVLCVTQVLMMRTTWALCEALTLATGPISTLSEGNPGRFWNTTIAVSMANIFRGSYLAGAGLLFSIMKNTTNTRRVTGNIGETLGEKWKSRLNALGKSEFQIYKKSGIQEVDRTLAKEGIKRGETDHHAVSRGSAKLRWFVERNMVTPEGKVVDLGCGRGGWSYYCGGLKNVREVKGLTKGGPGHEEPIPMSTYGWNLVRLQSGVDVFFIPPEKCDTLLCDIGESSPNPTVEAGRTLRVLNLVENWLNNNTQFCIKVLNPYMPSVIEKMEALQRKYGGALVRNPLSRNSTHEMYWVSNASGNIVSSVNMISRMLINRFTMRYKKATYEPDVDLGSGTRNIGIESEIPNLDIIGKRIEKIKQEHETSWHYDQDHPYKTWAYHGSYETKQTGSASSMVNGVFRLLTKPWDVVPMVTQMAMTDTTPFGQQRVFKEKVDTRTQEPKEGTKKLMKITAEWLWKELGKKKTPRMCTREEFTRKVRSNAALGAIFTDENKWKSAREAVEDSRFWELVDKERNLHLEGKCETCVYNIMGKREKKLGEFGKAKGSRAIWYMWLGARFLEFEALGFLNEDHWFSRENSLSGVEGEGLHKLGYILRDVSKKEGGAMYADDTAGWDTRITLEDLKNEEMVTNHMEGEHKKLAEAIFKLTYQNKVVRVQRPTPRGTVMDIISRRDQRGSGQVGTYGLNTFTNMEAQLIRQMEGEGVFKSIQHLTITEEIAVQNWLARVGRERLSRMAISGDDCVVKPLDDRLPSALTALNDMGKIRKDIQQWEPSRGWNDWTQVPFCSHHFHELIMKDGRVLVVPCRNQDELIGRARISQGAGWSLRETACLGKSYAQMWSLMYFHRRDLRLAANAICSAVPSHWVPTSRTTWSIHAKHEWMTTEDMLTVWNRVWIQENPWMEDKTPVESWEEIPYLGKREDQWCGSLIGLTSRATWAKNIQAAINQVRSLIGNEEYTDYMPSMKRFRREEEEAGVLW

Row | Compound | inhibition | inhibition [1] [%]
1 | CN(C)c1ccc(C=c2c3ccccc3n3c2cc(-c2ccccc2)[n+]3C)cc1 | 16.6% (inactive) | –
2 | C[n+]1c(-c2ccccc2)cc2c(=Cc3ccccc3)c3ccccc3n21 | -8.87% (inactive) | –
3 | COc1cc(C=c2c3ccccc3n3c2cc(-c2ccccc2)[n+]3C)cc(OC)c1OC | -32.8% (inactive) | –
4 | CN(C)c1ccc(C=c2c3cc(O)ccc3n3c2cc(-c2ccccc2)[n+]3C)cc1 | 27.4% (inactive) | –
5 | C=CCn1c(SCC#N)nc2ccccc2c1=O | 0.54% (inactive) | –
6 | Cc1ccc(NC(=O)C(C)Sc2nnc(C)n2C)cc1 (stereo unspecified) | -10.5% (inactive) | -8.82
7 | Oc1ccc(N=Nc2ccc3ccccc3c2)cc1 | -0.57% (inactive) | –
8 | Nc1ccc(N=Nc2ccc(O)cc2)c(N)n1 | -2.31% (inactive) | –
9 | COc1ccc(NC(=O)C2CCCN(S(=O)(=O)c3ccc4[nH]c(=O)ccc4c3)C2)cc1OC (stereo unspecified) | -7.99% (inactive) | –
10 | CCN(CC)CCN(Cc1cc2cc3c(cc2[nH]c1=O)OCO3)C(=S)NCCCOC | -4.77% (inactive) | –
11 | Cc1[nH]c2ccccc2c1C1C(c2ccccc2)=NN=C(C(C)C)N1O (stereo unspecified) | -11.8% (inactive) | –
12 | CCCN(CCC)S(=O)(=O)c1cccc(-c2csc(C)n2)c1 | -5.33% (inactive) | –
13 | COc1cccc(CN(C)C(=O)C2CSC3(C)CCC(=O)N23)c1OC (stereo unspecified) | -4.42% (inactive) | –
14 | COc1cc(/C=C2/NC(=O)N(Cc3ccccc3F)C2=O)cc(OC)c1O | 1.47% (inactive) | –
15 | COc1cc(/C=C2/NC(=O)N(Cc3ccccc3F)C2=O)ccc1Oc1ccc([N+](=O)[O-])cn1 | -0.72% (inactive) | –
16 | COc1ccc(Cl)cc1-c1nc(SCC(=O)N(C)C)n[nH]1 | -2.97% (inactive) | –
17 | Cc1nc2sc(C(c3ccco3)N3CCc4ccccc4C3)c(O)n2n1 (stereo unspecified) | -4.07% (inactive) | –
18 | CCCCNC(=O)c1onc(CSc2ccccc2C)c1C(=O)O | 7.73% (inactive) | –
19 | CCCCNC(=O)c1onc(CSc2ccccc2CC)c1C(=O)O | 6.29% (inactive) | –
20 | Cc1cccc(NC(=O)N(Cc2nc3ccccc3c(=O)[nH]2)C2CCCC2)c1 | -1.56% (inactive) | –

Row | Compound | inhibition | inhibition [1] [%]
21 | Cc1ccc(S(=O)(=O)Nc2cccc(S(=O)(=O)Nc3ccccc3C(=O)O)c2)c(C)c1 | 17.5% (inactive) | –
22 | CCOc1ccc(Br)cc1S(=O)(=O)Nc1cccc(S(=O)(=O)Nc2ccccc2C(=O)O)c1 | 11.4% (inactive) | –
23 | O=C(O)c1cccc(-n2sc3ccccc3c2=O)c1 | -2.4% (inactive) | –
24 | CN(C)S(=O)(=O)c1cccc(-n2sc3ccccc3c2=O)c1 | -48.9% (inactive) | –
25 | CN(CCOc1ccccc1)C(=O)c1cc(S(=O)(=O)N2CCOCC2)ccc1Cl | -7.25% (inactive) | –
26 | NS(=O)(=O)c1ccc(NC(=O)Cc2cccs2)cc1 | 0% (inactive) | –
27 | O=c1[nH]c2cc([N+](=O)[O-])cc(Cl)c2c2ccccc12 | 5.75% (inactive) | –
28 | CNC(=O)CN1C(=O)NC2(CCc3ccccc3C2)C1=O (stereo unspecified) | 0.74% (inactive) | –
29 | COCC(C)n1c(SCC(=O)NC(=O)Cc2ccccc2)nc2ccccc2c1=O (stereo unspecified) | 1.46% (inactive) | –
30 | O=C(CSc1n[nH]c(-c2ccncc2)n1)Nc1ccc(Cl)c(C(=O)O)c1 | 0.89% (inactive) | –
31 | CSc1nsc(SCC(=O)Nc2ccc(Cl)c(C(=O)O)c2)n1 | 8.31% (inactive) | –
32 | O=C(Cn1cnc([N+](=O)[O-])n1)N/N=C/c1cc(Cl)ccc1O | -13.5% (inactive) | –
33 | NS(=O)(=O)c1ccc(NS(=O)(=O)c2ccc(NC(=O)C3CC3)cc2)cc1 | 15.1% (inactive) | –
34 | Cc1csc(SCC(=O)Nc2ccc(F)cc2Cl)n1 | -8.4% (inactive) | –
35 | O=C(Nc1ncccc1Cl)C(Sc1ccccc1)c1ccccc1 (stereo unspecified) | -1.88% (inactive) | -5.46
36 | CNC(=O)Oc1ccc2c(c1)[C@]1(C)CCN(C)[C@@H]1N2C | -1.49% (inactive) and -0.75% (inactive) | –
37 | CNC(=O)Oc1ccc2c(c1)[C@]1(C)CCN(C)C1N2C (stereo partly specified) | 0% (inactive) | –
38 | O=C(Nc1ccc(Cl)cc1)Nc1ccc2c(c1)N1CCN=C1S2 | -47.1% (inactive) | –
39 | COC(=O)c1ccccc1NC(=O)CSc1nccn1C | 0.56% (inactive) | –
40 | COc1cc(-c2ccc3sc(-c4ccsc4)c(C#CCO)c3c2)cc(OC)c1OC | 3.31% (inactive) | –

Row | Compound | inhibition | inhibition [1] [%]
41 | Cc1ccc(C2=C(O)c3ccccc3C(=O)C2=O)cc1 | 10.5% (inactive) | –
42 | Cc1ccc(C2=C(O)C(=O)C(c3ccc(C)cc3)=C(O)C2=O)cc1 | 2.31% (inactive) | –
43 | COc1ccc([N+](=O)[O-])cc1-c1[nH]c(-c2ccc(C(=O)O)cc2)nc1-c1ccccc1 | -2.87% (inactive) | –
44 | CC(=O)Nc1ccc(S(=O)(=O)Nc2c(C)nn(-c3ccccc3)c2C)cc1 | -3.38% (inactive) | –
45 | COc1cc(NC(=O)C2CCCCC2)c2ncccc2c1 | -4.93% (inactive) | –
46 | COc1cc(NCc2ccccc2O)c2ncccc2c1 | -1.29% (inactive) | –
47 | CCN(CCCNC(=O)CNC(=O)c1nn(-c2ccc(OC)cc2OC)c(=O)c2ccccc12)c1cccc(C)c1 | -2.2% (inactive) | –
48 | Cc1cccc(-n2ccnc2SCC(=O)Nc2cc(C)on2)c1 | -6.93% (inactive) | –
49 | COc1ccc2[nH]c3c(c2c1)CCN1C(=O)C(CC(=O)NC(C)(C)C)C[C@H](C(=O)N(C(C)C)C(C)C)[C@@]31C (stereo partly specified) | -6.62% (inactive) | -4.89
50 | Cc1cc(NS(=O)(=O)c2ccc(NC(=O)CSc3nc4sc(C(=O)O)c(C)c4c(=O)[nH]3)cc2)no1 | 1.64% (inactive) | –
51 | Cc1cc(C)nc(SCC(=O)Nc2ccc(S(=O)(=O)Nc3cc(C)on3)cc2)n1 | -0.67% (inactive) | –
52 | O=C1C(=O)N(C/C=C/c2ccccc2)c2ccccc21 | -12.9% (inactive) | –
53 | CC1=NNC(=O)/C1=C\c1cn(-c2ccccc2)nc1-c1ccccc1 | 10.9% (inactive) | –
54 | N#CCCn1cc(/C=C2\NC(=S)N(c3ccccc3)C2=O)c(-c2ccc(F)cc2)n1 | -8.84% (inactive) | –
55 | CC1=NN(c2ccccc2)C(=O)/C1=C\c1cn(CCC#N)nc1-c1ccc(Cl)cc1 | 5.39% (inactive) | –
56 | N#CCCn1cc(/C=N/O)c(-c2ccc(F)cc2)n1 | -2.03% (inactive) | –
57 | CC1(C)CC(=O)C(=Cc2cn(-c3ccccc3)nc2-c2ccc(Cl)cc2)C(=O)C1 | -1.09% (inactive) | –
58 | CC1(C)CC(=O)C(=Cc2cn(-c3ccccc3)nc2-c2ccccc2)C(=O)C1 | 27.8% (inactive) | –
